In PubChem BioAssay AID1851 (National Center for Advancing Translational Sciences (NCATS), 2009):
Among all 16,000 compounds or so, about 4,000 (25%) were called active. Another 26% or so got no clear call; they are omitted. The call rests on the fitted dose curve; in most records, active means well fitted curve in the direction sought with a large enough effect; inconclusive means small, poorly fitted or top-dose-only effect, or effect the other way; inactive means no such curve, though single readings can be large or run the other way. These entries were drawn from the full list.

target: Cytochrome P450 2C9 (Homo sapiens) (UniProt P11712); assay: Cytochrome panel assay with activity outcomes; conditions: recombinant CYP, pro-luciferin dealkylation, luminescence, p450-cyp2c9; series mostly up to 57.1 µM; activity, negative = inhibition: at the top concentration
Sequence (P11712 whole entry, looked up): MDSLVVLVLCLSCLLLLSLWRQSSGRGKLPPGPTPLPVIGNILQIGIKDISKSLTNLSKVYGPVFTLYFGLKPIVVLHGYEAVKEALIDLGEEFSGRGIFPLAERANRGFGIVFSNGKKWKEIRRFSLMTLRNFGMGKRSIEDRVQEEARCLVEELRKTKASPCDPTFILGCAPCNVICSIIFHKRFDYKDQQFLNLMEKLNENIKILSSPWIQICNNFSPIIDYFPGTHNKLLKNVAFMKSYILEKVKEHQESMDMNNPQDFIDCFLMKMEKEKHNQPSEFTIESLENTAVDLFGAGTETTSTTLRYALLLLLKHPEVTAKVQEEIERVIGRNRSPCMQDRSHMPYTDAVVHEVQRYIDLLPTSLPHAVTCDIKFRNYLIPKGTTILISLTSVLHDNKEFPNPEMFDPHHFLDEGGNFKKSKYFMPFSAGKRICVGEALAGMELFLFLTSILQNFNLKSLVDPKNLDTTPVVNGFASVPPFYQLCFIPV
On the % scale 0 is the no-effect control and ±100 the full control effect.

SMILES	activity, negative = inhibition	AC50
Cc1ncc([N+](=O)[O-])n1CC(C)O (centres undefined)	10% (inactive)	–
COc1ccc(N2C(=O)CCC(C(=O)O)C2c2ccc(F)cc2)cc1 (centres undefined)	-15.9% (inactive)	–
O=c1nc(N2CCOCC2)ccn1-c1nc(-c2ccccc2)oc1-c1ccccc1	–	4.47 µM (active)
Clc1ccccc1C(Nc1cnccn1)Nc1cnccn1	1.92% [at 11.4 µM] (inactive)	–
CCN(CC)c1ccc2cc(C(C)=O)c(=O)oc2c1	15.9% (inactive)	–
CC(C)C(=O)NCCn1ccc2ccccc21	-28.7% (inactive)	–
Nc1nc(Br)c2c(F)cccc2c1-c1ccc(F)cc1	–	2.51 µM (active)
Cc1cc(C)c2c(N)c3ccccc3nc2n1	-20.2% (inactive)	–
Cc1ccc(-c2ccc(CCC(=O)O)o2)cc1	-27.5% (inactive)	–
CSc1ncnc2c1ncn2[C@@H]1O[C@@H](CO)[C@H](O)O[C@@H]1O	1.22% [at 11.4 µM] (inactive)	–
CCOc1ccc(N(C(C)C(=O)N/N=C(\C)c2cccc(NC(=O)c3ccccc3)c2)S(C)(=O)=O)cc1 (centres undefined)	–	3.98 µM (active)
CCc1cccc2nc3c(c([Si](C)(C)C)c12)Cn1c-3cccc1=O	–	20 µM (active)
CN(C)C(=C(C#N)C#N)N1CCN(c2ccc(Cl)c(Cl)c2)CC1	–	12.6 µM (active)
Cc1nc2nc(SCC(=O)NCc3ccco3)nn2c(C)c1Cc1c(F)cccc1Cl	–	0.708 µM (active)
C1CCC(C(C[C@@H]2CCCCN2)C2CCCCC2)CC1	6.08% [at 25.6 µM] (inactive)	–
COCC(=O)N1CCC2(CC1)CN(C(=O)Nc1ccccc1)C2	–	1.58 µM (active)
N#Cc1ccc(Oc2nc(C(N)=O)cc(-c3ccccc3)n2)cc1	–	6.31 µM (active)
Cc1cnc(CNc2nc(-c3ccccc3C(F)(F)F)nc3ccccc23)cn1	-16.4% [at 2.29 µM] (inactive)	–
CC(C)C(=O)N[C@H]1CCCN1C(=O)/C=C\c1ccccc1	-2.39% [at 11.4 µM] (inactive)	–
O=C1CC2(CCCC2)CC(=O)N1CCCCNC[C@H]1COc2ccccc2O1	-16.7% (inactive)	–
Cc1[nH]c2ccccc2c1/C=C/c1cc[n+](C)cc1	23.4% (inactive)	–
NCC[C@H](O)C(=O)N[C@H]1C[C@@H](N)[C@@H](O[C@H]2O[C@@H](CN)[C@@H](O)[C@@H](O)[C@@H]2O)[C@@H](O)[C@@H]1O[C@H]1O[C@@H](CO)[C@@H](O)[C@@H](N)[C@@H]1O	3.41% [at 25.6 µM] (inactive)	–
O=C(O)c1ccccc1C(=O)Nc1ccc(S(=O)(=O)Nc2nccs2)cc1	-19.3% [at 25.6 µM] (inactive)	–
COCCn1c(=O)c(-c2ccc(F)c(F)c2)nc2cncnc21	-22.3% (inactive)	–
C[C@@]1(C(NC(=O)Cc2ccc(C(F)(F)F)cc2)c2ccc(-c3ccccc3)cc2)C[C@H]1C1CCCCC1 (some centres undefined)	13.5% (inactive)	–

SMILES	activity, negative = inhibition	AC50
COC(=O)[C@@]1(Cc2ccccc2)[C@H]2c3cc(C(=O)N4CCCC4)n(Cc4ccc(C)o4)c3C[C@H]2CN1C(=O)c1ccccc1	–	1 µM (active)
CN(C)c1ccc(/C=C2/C(=O)N(c3ccc([N+](=O)[O-])cc3)N=C2N2CCOCC2)cc1	-9.26% (inactive)	–
Cc1ccccc1OCC(=O)N/N=C1\CCOc2c(C)cccc21	-0.88% (inactive)	–
Cc1cc(=O)oc2cc(O)c(CN(C)CC(=O)O)cc12	-0.896% [at 11.4 µM] (inactive)	–
Cc1cccc(NC(=S)NNC(=O)CCn2cc(C)cn2)c1	-7.75% (inactive)	–
COc1ccc(CCN(C(=O)C(F)(F)F)C(C(=O)NC2CCCC2)c2cccs2)cc1 (centres undefined)	–	3.16 µM (active)
Cc1ccccc1Cn1cnc2c(cnn2C(C)(C)C)c1=O	–	15.8 µM (active)
Cc1cc(C)nc(Nc2n[nH]c(-c3cccc4ccccc34)n2)n1	23.5% (inactive)	–
O=C1C=C(NCCc2cc(Br)c(O)c(Br)c2)C(=O)c2ncccc21	–	1.58 µM (active)
COC(=O)c1ccc(C#CC(NP(=O)(c2ccccc2)c2ccccc2)c2ccccc2)cc1 (centres undefined)	–	10 µM (active)
Cc1[nH]n2c(=O)c3c(nc2c1-c1cccc2ccccc12)CCC3	–	5.62 µM (active)
CC(C)=C[C@H]1[C@@H](COC(=O)c2ccccc2Cl)C1(C)C	-5.63% [at 11.4 µM] (inactive)	–
Cc1noc(C)c1-c1nc(Nc2ccc(F)cc2)c2ccccc2n1	-2.69% [at 2.29 µM] (inactive)	–
CCOC(=O)CNS(=O)(=O)c1cc(-c2nn(C)c(=O)c3ccccc23)ccc1C	–	0.316 µM (active)
Cc1ccc(C(=O)N/N=C/c2ccc([N+](=O)[O-])s2)cc1	-24.8% (inactive)	–
Cc1cc2cc(C=O)c(Cl)nc2cc1C	-8.44% (inactive)	–
CCn1c(=O)c2[nH]c(-c3ccccc3)nc2n(CC)c1=O	3.25% (inactive)	–
CN1CCN(c2nc(-c3ccoc3)nc3ccccc23)CC1	6.78% [at 2.29 µM] (inactive)	–
OCCNc1nc(SCc2ccccc2)nc2sc3c(c12)CCC3	–	7.94 µM (active)
CSc1nc(C)cc(Nc2ccc(O)c(CN3CCOCC3)c2)n1	-8.69% [at 11.4 µM] (inactive)	–
Cc1ccc(C)c(N/C(N)=N/c2nc(C)cc(C)n2)c1	-4.26% (inactive)	–
Cc1ccc(-[n+]2cc(=O)o[nH]2)cc1	2.87% [at 11.4 µM] (inactive)	–
Cc1cccc(C)c1NC(=O)C(c1ccc(Cl)cc1Cl)N1CCCCC1 (centres undefined)	–	14.1 µM (active)
Nc1ccc(S(=O)(=O)NCc2nccs2)cc1	-21.4% [at 11.4 µM] (inactive)	–
